Only a selection was taken, and hits are over-represented in it overall.
Methyltransferases – Primary Screen for Target Class Profiling of Small Molecule Inhibitors of Methyltransferases. calls only at 40 µM. 25,000 tested, 3.9% active. purified enzyme, MTase-Glo SAH luminescence; active compounds read low. AID 1745853, 2022; call rule not given here
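Each enzyme was reacted with SAM and its substrate, with compounds tested once at 40 uM; SAH formed was read by MTase-Glo luminescence.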
Active calls of the source: *; i = inactive; + = active, no number. % is set by controls: 0 for no effect and ±100 for the full control effect.

SMILES	Methyltransferases
Cc1ccc(C)c(N2C(=O)c3cc4sccc4n3CC2(C)C(=O)NC2CCCCCCC2)c1 (stereo not drawn)	i
O=C(CCCc1nc2ccccc2s1)N1CCc2nc3cc(-c4ccccc4)[nH]n3c(=O)c2C1	i
C=Cc1ccc(CSc2nnc3n(CCC)c(=O)c4cc(F)ccc4n23)cc1	i
CN(C)CCC[C@]1(c2ccc(F)cc2)OCc2cc(C#N)ccc21	+
NCCCNc1ccc(Nc2nccc(Nc3cc(C4CC4)[nH]n3)n2)cc1	+
COc1ccccc1CNC(=O)c1cc2n(n1)CC(C)(C(=O)NCCC(C)C)N(C)C2=O (stereo not drawn)	i
COc1ccc(CNC(=O)Cn2ccc3cc(S(=O)(=O)N4CCCC4)ccc32)cc1	i
COCCn1c2c(c(=O)n1-c1ccccc1)CCN(C(=O)c1cc3ccccc3n1C)C2	i
CNC(=O)N1CCC(C2CCN(C(=O)NCc3cccc(OC)c3)C2)CC1 (stereo not drawn)	i
Nc1ncnc2c1c(I)cn2C1OC(CO)C(O)C1O (stereo not drawn)	+
Nc1nc2ccc(Cl)cc2c2nc(-c3ccco3)nn12	i
CC1CCCCN1CCN1C(=O)c2ccc(-c3ccco3)n2CC1(C)C(=O)NC1CCCCCCC1 (stereo not drawn)	i
CC1(C(=O)NC2CCCCCC2)Cn2c(cc3occc32)C(=O)N1Cc1ccccc1Br (stereo not drawn)	i
Cc1cccc(-c2nnc3n(CCc4ccccc4)c(=O)c4ccccc4n23)c1	+
Cc1ccc(NC(=O)Cn2nc3nc(Nc4ccc(C)cc4)ccn3c2=O)cc1	i
CC1(C(=O)NC2CCCCCC2)Cn2c(cc3occc32)C(=O)N1c1cccc(Cl)c1 (stereo not drawn)	i
Cc1ccc(-c2n[nH]n3c2nc(=O)c2ccc(C(=O)NCCc4ccccc4)cc23)cc1	i
COc1cccc(-c2ccc([C@@H](Oc3cc(-c4ccc(C[C@H](N)C(=O)O)cc4)nc(N)n3)C(F)(F)F)cc2)c1	i
CC1CCC(NC(=O)C2(C)Cn3c(ccc3-c3ccccc3)C(=O)N2CCc2cccs2)CC1 (stereo not drawn)	i
C[C@](N)(Cc1ccc(O)c(O)c1)C(=O)O	+
COc1cc(-c2ccc(O)cc2)c(OC)c(O)c1C1=CC(=O)OC1CC(=O)O (stereo not drawn)	i
O=C1c2ccccc2C(=O)c2cc(S(=O)(=O)NC3CCCCC3)ccc21	i
Cc1ccc(Cl)cc1Nc1nn2c(=O)c3ccc(C(=O)NC4CCC(C)CC4)cc3nc2s1 (stereo not drawn)	i
C=C1CC2OC(=O)C(COC)C2C(OC(=O)/C(C)=C\C)CC2(C)OC1=CC2=O (stereo not drawn)	i
CC1(C)CC[C@]2(C(=O)O[C@@H]3O[C@H](CO)[C@@H](O)[C@H](O)[C@H]3O)CC[C@]3(C)C(=CCC4[C@@]5(C)C[C@@H](O)[C@H](O)C(C)(C)C5[C@H](O)C[C@]43C)[C@@H]2[C@@H]1O (stereo partly drawn)	i
SMILES	Methyltransferases
C=C1C(O)CC2C(C(=O)O)=COC(O[C@@H]3O[C@H](COC(=O)c4ccc(O)cc4)[C@@H](O)[C@H](O)[C@H]3O)C12 (stereo partly drawn)	i
CS(=O)(=O)Nc1ccc2oc3c(OC(F)F)ccc(C(=O)Nc4c(Cl)cncc4Cl)c3c2c1	+
COC(=O)COc1ccc2c(-c3ccccc3)cc(=O)oc2c1C	i
Cc1cc(N2CCN(Cc3nnc(C4CC(N)C4)n3C)CC2)cc(C)n1 (stereo not drawn)	i
Nc1ncnc2c1c(-c1ccc(Oc3ccccc3)cc1)nn2[C@@H]1CCCNC1	+
CC(C)OCCCNC(=O)C1c2c(n(C)c3ccccc23)SCC(=O)N1CCc1ccsc1 (stereo not drawn)	i
CCOc1ccc(NC(=O)N2CCn3cccc3C2C(C)C)cc1 (stereo not drawn)	i
CCOCCCNC(=O)C1c2c(n(C)c3ccccc23)SCC(=O)N1c1ccc(C)c(Cl)c1 (stereo not drawn)	i
CC(C)Cn1c(=O)c2cc(F)ccc2n2c(SCC(=O)Nc3ccc(Cl)cc3)nnc12	i
CCCCN(CC)CCN1C(=O)c2cc3sccc3n2CC1(C)C(=O)NC1CCCCCCC1 (stereo not drawn)	i
C=C1CC2C3(C)C(O)CC(=O)C(C)(C)C3C(O)C(OC(C)=O)C2(C)C2C(=O)OC(C)(C(=O)OC)C(=O)C12C (stereo not drawn)	i
CC1=NOC2(CCN(C(=O)c3ccccc3)C2)C1 (stereo not drawn)	i
Cc1ccc(Cn2c(=O)c3ccccc3n3c(CCC(=O)NCCCN4CCCC4=O)nnc23)cc1	i
COc1ccc(Cn2c(=O)c3ccccc3n3c(-c4ccccc4OC)nnc23)cc1	i
C/C(=C\CC/C(C)=C/CC[C@]1(C)CCc2cc(O)cc(C)c2O1)CC/C=C(\C)C(=O)O	+
N[C@@H](Cc1c[nH]c2ccc(O)cc12)C(=O)O	i
c1ccc(Cn2c(-c3ccc(OCC(C4CCNCC4)n4c(-c5ccccc5)nc5ccccc54)cc3)nc3ccccc32)cc1 (stereo not drawn)	+
CCOCCCN1C(=O)c2ccc(-c3ccccc3)n2CC1(C)C(=O)NC1CCCCCC1 (stereo not drawn)	i
CC(C)Oc1ccc(CN2C(=O)c3cc(C4CC4)nn3CC2(C)C(=O)NC2CCCCCC2)cc1 (stereo not drawn)	i
CCc1cccc(N2C(=O)c3cc(C(=O)OC)nn3CC2(C)C(=O)NC2CCC(C)CC2)c1 (stereo not drawn)	i
Cc1nn2c(c1-c1ccccc1OCc1ccccc1)N(Cc1nccn1C)CCC2	i
Cc1cnc(CCNC(=O)Cc2ccncc2)n1CC1CC1	i
CC1=C2CC3C(CCC3(C)O)C(C)(O)CC2OC1=O (stereo not drawn)	+
c1ccc(CNc2nc(-c3ccccc3)no2)cc1	i
Fc1cccc(-c2nnn3c2nc(NCc2ccc4c(c2)OCO4)c2cc(Cl)ccc23)c1	i
SMILES	Methyltransferases
CCCCCCCOc1cc2c(cc1/C(C)=C/c1ccc(C(=O)O)cc1)C(C)(C)CCS2(=O)=O	+
Cc1cc(C)cc(NS(=O)(=O)c2cc3c(cc2C)n(C)c(=O)n3C)c1	i
O=C(Cn1nc2n(Cc3ccccc3)c(=O)c3ccccc3n2c1=O)Nc1ccccc1F	i
CC(C)OCCCN1C(=O)c2ccc(-c3ccccc3)n2CC1(C)C(=O)NC1CCCCC1 (stereo not drawn)	i
Oc1ccc([C@H]2COc3cc(O)ccc3C2)cc1	i
CCN1C(=O)C2(CCN(S(=O)(=O)c3c(C)nn(C)c3C)CC2)c2ccccc21	i
CCCCN(CC)CCN1C(=O)c2cc3occc3n2CC1(C)C(=O)NC1CCCCCC1 (stereo not drawn)	i
CC1(C(=O)NC2CCCCC2)Cn2nc(-c3ccco3)cc2C(=O)N1Cc1ccc2c(c1)OCO2 (stereo not drawn)	i
CS(=O)(=O)N1CCC(OC2CCN(C(=O)c3cccnc3)CC2)CC1	i
Cn1c(=O)n(C)c2cc(S(=O)(=O)NCC3CCCO3)ccc21 (stereo not drawn)	i

Compound activity deposited in PubChem BioAssay by National Center for Advancing Translational Sciences (NCATS).
